Among all 39,000 compounds or so, about 3,300 (8.5%) were called active. This is one part of a sample in which actives are shown more often than they occur.
Test system: HepG2
Assay: cytotoxicity call (relative viability < 0.9)
Settings: 10 µM

`C[C@H](CO)N1C[C@H](C)[C@@H](CN(C)C(=O)Nc2ccc3c(c2)OCO3)OCCCC[C@H](C)Oc2ccc(NC(=O)CCC(F)(F)F)cc2C1=O` was tested. Which cytotoxicity call did it give?
Its cytotoxicity call is “inactive”.

`C[C@H](CO)N1C[C@H](C)[C@@H](CN(C)C(=O)Nc2ccc(C(F)(F)F)cc2)Oc2ccc(NS(C)(=O)=O)cc2C1=O` was tested. Which cytotoxicity call did it give?
Its cytotoxicity call is “inactive”.

`CC(=O)OC1CCC2(C)C(CCC3C2CCC2(C)C3CC3OC4(CCC(C)CO4)C(C)C32)C1` (centres undefined) was tested. Which cytotoxicity call did it give?
Its cytotoxicity call is “inactive”.

How did the cytotoxicity call turn out when `COc1ccc(S(=O)(=O)N(C)C[C@@H]2Oc3cc(-c4ccccc4OC)ccc3S(=O)(=O)N([C@@H](C)CO)C[C@H]2C)cc1` was run?
The cytotoxicity call was “inactive”.

`C[C@@H]1CCCCO[C@@H](CN(C)CC2CCCCC2)[C@@H](C)CN([C@H](C)CO)C(=O)c2cc(NC(=O)c3ccccc3)ccc2O1` was tested. Which cytotoxicity call did it give?
The cytotoxicity call was “active”.

With `C[C@@H]1CN([C@H](C)CO)C(=O)Cc2cc(NS(C)(=O)=O)ccc2O[C@@H]1CN(C)C(=O)Nc1ccc2c(c1)OCO2` as the compound, how does the cytotoxicity call read?
Its cytotoxicity call is “inactive”.

`Cc1ccc(S(=O)(=O)Nc2ccc3c(c2)C(=O)N([C@@H](C)CO)C[C@@H](C)[C@@H](CN(C)Cc2ccc(C(=O)O)cc2)OCCCC[C@@H](C)O3)cc1` was tested. Which cytotoxicity call did it give?
Its cytotoxicity call is “inactive”.

`CO[C@H]1O[C@H](COS(=O)(=O)O)[C@@H](O[C@@H]2O[C@@H](C(=O)O)[C@@H](OC)[C@H](O)[C@H]2OS(=O)(=O)O)[C@H](O)[C@H]1NS(=O)(=O)O` was tested. Which cytotoxicity call did it give?
Its cytotoxicity call is “inactive”.

How did the cytotoxicity call turn out when `CCc1ccc(NC(=O)C2CCN(S(=O)(=O)c3c(C)[nH]c(=O)[nH]c3=O)CC2)cc1` was run?
Its cytotoxicity call is “active”.

Which cytotoxicity call does the source give for `C[C@H](CO)N1C[C@H](C)[C@H](CN(C)S(=O)(=O)c2ccc(Cl)cc2)OCCCC[C@H](C)Oc2ccc(NC(=O)CCC(F)(F)F)cc2C1=O` here?
Its cytotoxicity call is “inactive”.

How did the cytotoxicity call turn out when `C[C@H]1CN([C@@H](C)CO)C(=O)c2cccc(NC(=O)c3ccncc3)c2O[C@H]1CN(C)S(=O)(=O)c1cn(C)cn1` was run?
The cytotoxicity call was “inactive”.

Which cytotoxicity call does the source give for `C[C@H]1CN([C@@H](C)CO)C(=O)c2cccc(NC(=O)c3ccc(-c4nccs4)cc3)c2O[C@H]1CN(C)Cc1ccc(C(F)(F)F)cc1` here?
The cytotoxicity call was “inactive”.

`Cc1noc(C)c1S(=O)(=O)Nc1cccc2c1O[C@H](CN(C)Cc1ccc(C(=O)O)cc1)[C@H](C)CN([C@H](C)CO)C2=O` was tested. Which cytotoxicity call did it give?
The cytotoxicity call was “active”.

With `C[C@@H]1CCCCO[C@@H](CN(C)C(=O)NC2CCCCC2)[C@H](C)CN([C@@H](C)CO)C(=O)c2cc(NC(=O)CCCCCC(=O)Nc3ccccc3N)ccc2O1` as the compound, how does the cytotoxicity call read?
The cytotoxicity call was “inactive”.

Which cytotoxicity call does the source give for `COc1cccc(-c2ccc3c(c2)O[C@H](CN(C)Cc2cncnc2)[C@H](C)CN([C@@H](C)CO)S3(=O)=O)c1` here?
The cytotoxicity call was “inactive”.

How did the cytotoxicity call turn out when `C[C@@H]1CCCCO[C@H](CN(C)S(=O)(=O)c2ccccc2)[C@H](C)CN([C@@H](C)CO)C(=O)c2cc(NC(=O)Nc3ccc(C(F)(F)F)cc3)ccc2O1` was run?
Its cytotoxicity call is “active”.

Which cytotoxicity call does the source give for `C[C@H](CO)N1C[C@H](C)[C@H](CN(C)C(=O)Nc2ccc(F)cc2)Oc2ccc(NS(=O)(=O)c3cn(C)cn3)cc2C1=O` here?
Its cytotoxicity call is “inactive”.

For `C[C@H]1CN([C@@H](C)CO)C(=O)c2cccc(NS(=O)(=O)c3ccc(Cl)cc3)c2O[C@H]1CN(C)Cc1ccc(Cl)c(Cl)c1`, which cytotoxicity call is on record?
Its cytotoxicity call is “inactive”.

How did the cytotoxicity call turn out when `C[C@@H]1CN([C@H](C)CO)C(=O)c2cc(NC(=O)Nc3cccc4ccccc34)ccc2O[C@H]1CN(C)C(=O)Nc1ccccc1` was run?
Its cytotoxicity call is “inactive”.

`COc1ccc(S(=O)(=O)Nc2ccc3c(c2)C(=O)N([C@@H](C)CO)C[C@H](C)[C@@H](CN(C)S(=O)(=O)c2ccc(Cl)cc2)OCCCC[C@@H](C)O3)cc1` was tested. Which cytotoxicity call did it give?
The cytotoxicity call was “inactive”.

Which cytotoxicity call does the source give for `Cc1ccc(S(=O)(=O)N(C)C[C@@H]2Oc3ccc(NS(=O)(=O)c4cccs4)cc3CC(=O)N([C@H](C)CO)C[C@@H]2C)cc1` here?
The cytotoxicity call was “inactive”.

`C[C@@H]1CN([C@H](C)CO)C(=O)Cc2cc(NC(=O)c3ccncc3)ccc2O[C@@H]1CN(C)C(=O)Nc1ccc2c(c1)OCO2` was tested. Which cytotoxicity call did it give?
The cytotoxicity call was “inactive”.

Which cytotoxicity call does the source give for `C[C@@H]1C(=O)O[C@@H]2C[C@@](C)(O)[C@H]3C[C@H]4O[C@@]4(C)[C@@]3(O)C(=O)[C@@H]12` here?
Its cytotoxicity call is “inactive”.

`C[C@H](CO)N1C[C@H](C)[C@H](CN(C)C(=O)Nc2ccc(C(F)(F)F)cc2)OCCCC[C@H](C)Oc2ccc(NC(=O)Nc3cccc4ccccc34)cc2C1=O` was tested. Which cytotoxicity call did it give?
The cytotoxicity call was “inactive”.

For `COc1ccc(S(=O)(=O)Nc2ccc3c(c2)[C@@H]2C[C@@H](CC(=O)NCC4CC4)O[C@H](CO)[C@@H]2O3)cc1`, which cytotoxicity call is on record?
Its cytotoxicity call is “inactive”.

How did the cytotoxicity call turn out when `COCC#Cc1ccc2c(c1)O[C@@H](CN(C)C(=O)Nc1ccccc1F)[C@@H](C)CN([C@@H](C)CO)S2(=O)=O` was run?
Its cytotoxicity call is “inactive”.

With `C=CCC[C@H](Cc1ccc(F)cc1)C(=O)O[C@H](CNC(=O)[C@H](CC=C)CC(=O)N(CCO)Cc1ccccc1)c1ccccc1` as the compound, how does the cytotoxicity call read?
The cytotoxicity call was “inactive”.

With `CCCNC(=O)N[C@@H]1CC[C@H](CC(=O)N2CCN(C)CC2)O[C@H]1CO` as the compound, how does the cytotoxicity call read?
The cytotoxicity call was “inactive”.

`C[C@H](CO)N1C[C@H](C)[C@@H](CN(C)CC2CCCCC2)OCCCC[C@H](C)Oc2ccc(NC(=O)Nc3cccc4ccccc34)cc2C1=O` was tested. Which cytotoxicity call did it give?
Its cytotoxicity call is “active”.

How did the cytotoxicity call turn out when `C[C@@H]1CCCCO[C@H](CN(C)CC2CCCCC2)[C@H](C)CN([C@H](C)CO)C(=O)c2cc(NS(=O)(=O)c3cccs3)ccc2O1` was run?
Its cytotoxicity call is “inactive”.

Which cytotoxicity call does the source give for `Cc1ccc(S(=O)(=O)N[C@@H](Cc2ccccc2)C(=O)NCCn2cc(CN3C(=O)COC[C@H]3c3ccccc3)nn2)cc1` here?
Its cytotoxicity call is “inactive”.

Which cytotoxicity call does the source give for `O=C(Cc1ccncc1)NCC[C@@H]1CC[C@@H](NC(=O)C2CCOCC2)[C@H](CO)O1` here?
Its cytotoxicity call is “inactive”.

Which cytotoxicity call does the source give for `C[C@H](CO)N1C[C@H](C)[C@@H](CN(C)C(=O)Nc2ccc(F)cc2)Oc2c(NC(=O)c3ccc(-c4nccs4)cc3)cccc2C1=O` here?
Its cytotoxicity call is “inactive”.

For `COc1ccc(NC(=O)Nc2ccc3c(c2)CC(=O)N([C@H](C)CO)C[C@@H](C)[C@@H](CN(C)Cc2ccc(C(=O)Nc4ccccc4N)cc2)O3)cc1`, which cytotoxicity call is on record?
Its cytotoxicity call is “active”.

How did the cytotoxicity call turn out when `C[C@@H]1CN([C@H](C)CO)C(=O)c2cc(NC(=O)Nc3cccc4ccccc34)ccc2O[C@@H](C)CCCCO[C@@H]1CN(C)Cc1ccc(C(=O)O)cc1` was run?
The cytotoxicity call was “inactive”.

With `C[C@H]1CN([C@@H](C)CO)C(=O)Cc2cc(NC(=O)Nc3ccccc3)ccc2O[C@H]1CN(C)S(=O)(=O)c1cn(C)cn1` as the compound, how does the cytotoxicity call read?
The cytotoxicity call was “inactive”.

Which cytotoxicity call does the source give for `C[C@@H]1CN([C@H](C)CO)C(=O)Cc2cc(NC(=O)Nc3ccc(C(F)(F)F)cc3)ccc2O[C@@H]1CN(C)Cc1ccc(C(=O)Nc2ccccc2N)cc1` here?
Its cytotoxicity call is “active”.

For `C[C@H](CO)N1C[C@H](C)[C@H](CN(C)C(=O)C2CCCCC2)OCCCC[C@H](C)Oc2ccc(NC(=O)C3CCCCC3)cc2C1=O`, which cytotoxicity call is on record?
The cytotoxicity call was “inactive”.

`C[C@H]1CN([C@@H](C)CO)C(=O)Cc2cc(NC(=O)CCC(F)(F)F)ccc2O[C@@H]1CN(C)Cc1ccc(-c2ccccc2)cc1` was tested. Which cytotoxicity call did it give?
The cytotoxicity call was “active”.

For `C[C@H](CO)N1C[C@H](C)[C@@H](CN(C)CC2CCCCC2)OCCCC[C@H](C)Oc2ccc(NC(=O)C3CCCCC3)cc2C1=O`, which cytotoxicity call is on record?
The cytotoxicity call was “inactive”.

`CC(C)NC(=O)Nc1cccc2c1O[C@@H](CN(C)C(=O)Nc1ccc3c(c1)OCO3)[C@@H](C)CN([C@H](C)CO)C2=O` was tested. Which cytotoxicity call did it give?
Its cytotoxicity call is “inactive”.

With `O=C(NCCCN1CCOCC1)[C@@H]1[C@@H](CO)[C@@H]2Cn3c(ccc(C4=CCCCC4)c3=O)[C@H]1N2` as the compound, how does the cytotoxicity call read?
The cytotoxicity call was “inactive”.

For `O=C(C[C@H]1CC[C@H](NC(=O)CN2CCOCC2)[C@@H](CO)O1)NCCc1ccncc1`, which cytotoxicity call is on record?
Its cytotoxicity call is “inactive”.

For `C[C@@H]1CCCCO[C@@H](CN(C)C(=O)Cc2ccccc2)[C@@H](C)CN([C@H](C)CO)C(=O)c2cc(NC(=O)Nc3ccc4c(c3)OCO4)ccc2O1`, which cytotoxicity call is on record?
The cytotoxicity call was “inactive”.

Source: the antibiotic and cytotoxicity screens of Wong et al. (2023)
